# Measured values reported in PubChem BioAssay AID1259374 (The Scripps Research Institute Molecular Screening Center, 2018).
# The whole screen tested about 650,000 compounds, of which about 5,900 (0.91%) were called active. What follows is part of a selection rich in actives, with near analogues and random picks from the rest. A number with no mark means an inactive call. Rule as the data show it: active = inhibition above about 50%; inactive = the rest.
# Target: Microphthalmia-associated transcription factor (Homo sapiens) (UniProt O75030)
# Test: MITF inhibitors, primary screen, biochemical, AlphaScreen, human (AID 1259374);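 also: 0% = vehicle wells with protein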
# Details: AlphaScreen MITF homodimerization, bead proximity signal; at 2.6 µM; hits give high values
# Sequence of Microphthalmia-associated transcription factor (Homo sapiens) (O75030 whole entry, looked up): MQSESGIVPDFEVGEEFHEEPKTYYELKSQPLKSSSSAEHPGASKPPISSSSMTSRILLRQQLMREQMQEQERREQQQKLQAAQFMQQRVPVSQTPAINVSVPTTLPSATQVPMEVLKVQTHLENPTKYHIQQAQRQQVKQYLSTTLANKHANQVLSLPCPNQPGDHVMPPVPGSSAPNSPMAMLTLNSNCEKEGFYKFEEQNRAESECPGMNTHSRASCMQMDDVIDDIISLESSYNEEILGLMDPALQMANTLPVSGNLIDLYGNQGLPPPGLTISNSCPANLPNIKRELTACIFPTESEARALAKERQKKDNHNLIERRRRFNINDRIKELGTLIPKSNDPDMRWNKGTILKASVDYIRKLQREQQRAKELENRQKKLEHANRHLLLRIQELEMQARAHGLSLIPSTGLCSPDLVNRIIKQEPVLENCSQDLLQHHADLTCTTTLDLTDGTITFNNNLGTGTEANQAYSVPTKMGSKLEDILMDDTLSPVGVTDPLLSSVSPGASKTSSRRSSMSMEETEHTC
row,SMILES,inhibition
1,Cc1ccc(C(=O)N/N=C\c2ccc(-c3ccc(Br)cc3)o2)cn1,8.68%
2,CC(C)N1CCC(N2CCN(Cc3cc(F)ccc3F)CC2CCO)CC1 (centres undefined),5.34%
3,Cc1ccc(NC(=O)CC[C@H]2CN(Cc3ccncc3)CC[C@H]2N2CCOCC2)cc1,-7.04%
4,COc1ccc(OC)c(CN2CCC(C(=O)NCC(C)C)CC2)c1,10.5%
5,NC(=O)N/N=C1\CCCCC1c1ccccc1 (centres undefined),-1.85%
6,COc1ccc(S(=O)(=O)N(C)CC(=O)Nc2ccc(F)cc2F)cc1OC,-13.8%
7,COc1cc(NC(C)C(=O)Nc2ccc(C(C)=O)cc2)cc(OC)c1 (centres undefined),0.12%
8,Oc1c(CN2CCN(c3cccc(Cl)c3)CC2)cc(Br)c2cccnc12,-1.04%
9,COc1ccccc1C(=O)NCC(c1ccc2c(c1)CCCN2C)N1CCOCC1 (centres undefined),-1.79%
10,O=C(c1ccc(-n2c(=S)[nH]c3ccccc3c2=O)cc1)N1CCN(C2CCCCC2)CC1,6.86%
11,CC1CCN(S(=O)(=O)c2ccc(F)c(C(=O)Nc3cc(Cl)ccc3Cl)c2)CC1,-3.2%
12,CC1=C(C(=O)OCC(C)C)C(c2cccc(OCc3ccccc3)c2)C2=C(CCCC2=O)N1 (centres undefined),0.37%
13,Cc1ccc(C(NC(=O)Cc2ccccc2)c2ccc3cccnc3c2O)cc1 (centres undefined),3.27%
14,CCC(CO)NCC(O)COCc1ccc(Cl)cc1 (centres undefined),-4.49%
15,Cc1cnc(NCc2ccc3c(c2)OCO3)nc1NCCN1CCOCC1,16%
16,CCCc1[nH]n(-c2ccc(F)cc2)c(=O)c1CNN1CCOCC1,-2.83%
17,CCS(=O)(=O)N1CCN(C2CCCCC2C)CC1 (centres undefined),51.2% (active)
18,Fc1ccc(-c2cccc3ccc(N4CCN(c5ncccn5)CC4)nc23)cc1,2.86%
19,O=C(COc1ccc2c3c(c(=O)oc2c1)CCC3)Nc1cccc2ncccc12,2.18%
20,O=C(CSc1nc2ccsc2c(=O)n1-c1ccc(Cl)cc1)N1CCCC1,-8.93%

row,SMILES,inhibition
1,O=C1OC(c2ccccc2Cl)=N/C1=C\c1ccccc1[N+](=O)[O-],-1.22%
2,COc1ccc(C(=O)N2CCN(Cc3ccccc3C(F)(F)F)CC2)cc1OC,83.3% (active)
3,CC1CCN(c2cc(NCC(=O)O)c3c4c(onc24)-c2ccccc2C3=O)CC1,51.3% (active)
4,Cc1cc(OCCCCN2CCOCC2)ccc1C(C)C,27.1%
5,CSc1ccc(CN2CCN(Cc3cccc(Oc4ccccc4)c3)CC2)cc1,52% (active)
6,COc1ccc(C(CNCc2cc(=O)oc3cc4c(cc23)CCC4)N2CCOCC2)cc1 (centres undefined),85.3% (active)
7,CCOC(=O)/C(C#N)=C/c1ccccc1OC,-4.17%
8,COc1ccc(CN2CCN(Cc3cccc(Br)c3)CC2)c(OC)c1,72.2% (active)
9,CCCS(=O)(=O)N1CCc2ccc(NC(=O)/C=C/c3ccco3)cc2C1,14.1%
10,COc1ccc(S(=O)(=O)N2CCN(Cc3ccccc3Cl)CC2)cc1,8.12%
11,Cc1nc2c(ccc3nc(NC(=O)c4ccc([N+](=O)[O-])o4)sc32)s1,-9.59%
12,Cc1cccc(CNc2ncnc3sc(C(=O)N(C)C4CCOC4)c(C)c23)n1 (centres undefined),-1.76%
13,Cc1cc(NC(=O)c2ccc(N(C)C)cc2)no1,7.76%
14,Cc1cccc(CN2CCC(N3CCN(C(=O)c4cccs4)CC3)CCC2=O)c1 (centres undefined),-6.77%
15,CC(=O)NS(=O)(=O)c1ccc(-c2ccc(/C=C3/C(=O)N(CCCO)C(=O)C(C#N)=C3C)o2)cc1,3.37%
16,Cc1nnc(N2CCC(Cc3ccccc3)CC2)c2ccccc12,66.8% (active)
17,CCC1CCCCN1Cc1c(O)ccc2c(=O)c(Oc3ccc(OC)cc3)c(C(F)(F)F)oc12 (centres undefined),-1.92%
18,N/C(=N\OC(=O)c1cccc(F)c1)c1ccc(Cl)cc1,17.5%
19,Nc1ccc(S(=O)(=O)O)c2cc(S(=O)(=O)O)cc(O)c12,63.3% (active)
20,Cc1ccc(NC(=O)COC(=O)CCC(=O)Nc2sc3c(c2C(N)=O)CCC3)cc1F,84.3% (active)

row,SMILES,inhibition
1,Cc1ccc(CN2CCN(Cc3ccncc3)CC2)cc1,77.5% (active)
2,O=C(Nc1ccc(-c2ccncc2)c(C(F)(F)F)c1)C1COc2ccccc2O1 (centres undefined),53.1% (active)
3,Cc1ccc(NC(=O)c2cc3n(n2)C(C(F)(F)F)CC(c2ccc(Cl)c(Cl)c2)N3)cc1C (centres undefined),12.4%
4,CCCNC(=O)N1CCCC(N2CCN(Cc3ccc4c(c3)OCO4)CC2)C1 (centres undefined),12.8%
5,CCOc1ccccc1N1C(=O)c2nccnc2C1=O,1.76%
6,CCOC(=O)C(C)Oc1cccc2c(=O)n(CC(=O)Nc3ccc(C)c(Cl)c3)ccc12 (centres undefined),-3.54%
7,N#C/C(=C\c1ccc(-c2ccc(F)cc2)o1)C(=O)O,9.25%
8,CCOC(=O)c1ccc(NC(=O)CCc2c(C)nc3nc(CN)nn3c2C)cc1,6.45%
9,c1cncc(CCNc2ccc3ncc(-c4cc5ccccc5o4)n3n2)c1,54.6% (active)
10,CC(=O)Oc1ccc(C(=O)N2CCN(Cc3ccc4c(c3)OCO4)CC2)cc1,-6.96%
11,COc1cc(CN2CCN(C(=O)c3cc(OC)c(OC)c(OC)c3)CC2)cc(OC)c1O,-11%
12,Cc1nc(NC2CC2)cc(-c2ccc(F)cc2)n1,52.6% (active)
13,Cc1ccc(C(C)C)c(OCCCn2ccnc2)c1,9.69%
14,CC1CN(Cc2ccc3ccccc3c2)CC(C)O1 (centres undefined),1.44%
15,O=C(Nc1ccc2c(c1)OCO2)C(c1ccccc1)N1CCC(Cc2ccccc2)CC1 (centres undefined),-8.34%
16,c1cc2c(cc1Cn1nnnc1CN1CCN(C3CCCC3)CC1)OCO2,7.92%
17,Cc1cc(N2CCCC2)nc(Nc2ccc(NC(=O)c3c(F)cccc3Cl)cc2)n1,8.34%
18,O=c1[nH]nc(SCc2ccc(Cl)cc2)c(=O)[nH]1,4.19%
19,O=C1O/C(=C(\c2cccc3ccccc23)[N+](=O)[O-])c2ccccc21,7.98%
